GRIN3A LBD mod = modulators (binders) of human NR3A ligand-binding domain; AID 1259313; NR3A LBD differential scanning fluorimetry, Tm shift; 0% = protein alone, 100% = glycine-bound protein; 340,000 tested, 2.5% active; Tm shift relative to glycine control, % at 25 µM;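 active = melting temperature shift of at least 10% of the positive control shift, at one fixed dose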
MPTP inh = inhibitors of mitochondrial permeability transition pore; isolated mouse mitochondria, Ca2+ swelling absorbance, 30 min; 360,000 tested, 1.4% active; inhibition, % at 10 µM;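 active = inhibition of 50% or more, scaled per plate between neutral and stimulator controls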;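 note: 0% = DMSO wells given calcium and 100% = 1 mM EGTA wells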
rCAG binder-1 = molecules binding r(CAG) RNA repeats; 370,000 tested, 1.3% active; inhibition, % at 3 µM; r(CAG) RNA repeat, TO-PRO-1 dye displacement fluorescence; AID 651821;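 active = inhibition above the plate cutoff, the mean of all test compounds on that plate plus 3 SD, cut at about 35% in these data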;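 note: 0% = DMSO alone and 100% = 100 µM mitoxantrone as full dye displacement; higher means more dye released from RNA so lower well fluorescence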
Myeloid diff MLP = myeloid differentiation induction. calls only at 10 µM. 360,000 tested, 1% active. ER-HoxA9 myeloid progenitors, lysozyme-GFP differentiation, flow cytometry. AID 624256;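 active = normalized GFP-positive differentiation at or above the plate's own cutoff, the solvent-only control mean plus 3 SD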;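 note: cells exposed to compound for four days before flow analysis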
FAS TE block = blocks the thioesterase domain of human fatty acid synthase. recombinant FAS-TE, OMFH fluorogenic substrate, fluorescence endpoint. inhibition, % at 15 µM. 360,000 tested, 0.67% active;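 active = compounds whose normalised, plate-corrected inhibition of enzyme fluorescence in the single-dose primary screen is 50% or more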;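 note: 0% = DMSO with enzyme and 100% = substrate without enzyme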
rCAG bind conf = r(CAG) RNA repeat binding, confirmation; 4,300 tested, 70% active; shares compounds with rCAG binder-1; TO-PRO-1 dye displacement fluorescence; inhibition, % at 3 µM;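 active = inhibition above a per-plate cutoff, the mean inhibition of sample wells plus 3 SD, cut at about 35% in these data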;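 note: loss of TO-PRO-1 fluorescence as compound displaces dye from 1x1 AA loop RNA; 0% = DMSO only wells and 100% = 100 µM mitoxantrone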
dCAG dye counter = counter-screen for rCAG RNA binders: DNA CAG dye complex inhibitors. shares compounds with rCAG binder-1. d(CAG) DNA oligo TO-PRO-1 dye displacement, fluorescence. inhibition, % at 3 µM. 4,300 tested, 94% active. AID 652068;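 active = inhibition above its plate's cutoff, the mean test-well inhibition plus 3 SD, cut at about 4.8% in these data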;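 note: 0% = DNA dye mix with DMSO and 100% = 100 µM mitoxantrone; hits displace the dye from DNA and so lower well fluorescence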
dCAG dye DR = DNA CAG dye complex inhibition, dose response counter-screen | AID 686960 | 250 tested, 20% active | DNA CAG/GTC duplex TO-PRO-1 dye displacement fluorescence | shares compounds with rCAG binder-1 | IC50, µM; in the data active = IC50 below about 10 µM
dCAG TOPRO ctr = DNA CAG dye complex inhibition, late stage dose response; d(CAG) DNA duplex TO-PRO-1 dye displacement, fluorescence; AID 720649; shares compounds with rCAG binder-1; 30 tested, 80% active; IC50, µM
rCAG binder-2 = molecules binding r(CAG) RNA repeats, late stage dose response; shares compounds with rCAG binder-1; AID 720651; 30 tested, 100% active; r(CAG) RNA TO-PRO-1 dye displacement, fluorescence; IC50, µM
Active calls of the source: *; i = inactive; u = inconclusive; x = no result given. Rows were chosen to be rich in hits. Some 5.7% of all compounds tested hit in one or more screens of this group. Unless noted, the rule behind the calls is not given here.

SMILES	GRIN3A LBD mod	MPTP inh	rCAG binder-1	Myeloid diff MLP	FAS TE block	rCAG bind conf	dCAG dye counter	others
NC(Cc1ccc(C(F)(F)F)cc1)c1csc(NC(=O)Nc2ccccc2)n1 (configuration not stated)	x	7.4	35.0*	i	-0.4	16.3	7.5*
Cc1cccc(N=C2NC(=O)/C(=C/C=C/c3ccco3)S2)c1C	0.3	3.1	66.6*	i	27.9	64.0*	30.9*
O=S(=O)(NC1=NCCCCC1)c1ccc2sc(NS(=O)(=O)c3ccc4ccccc4c3)nc2c1	3.5	2.1	56.4*	i	-0.6	63.0*	27.7*
COC(=O)c1cc2c(c3c4cc(OC)ccc4n(S(=O)(=O)c4ccc(OC)cc4)c13)C(=O)N(Cc1ccco1)C2	x	x	21.4	x	x	x	x
CN(C)C(=O)C[C@H]1C[C@@H]2c3cc(NC(=O)NC4CCCC4)ccc3O[C@@H]2[C@@H](CO)O1	x	x	0.6	x	x	x	x
O=C(Nc1ccncc1)Nc1cc(Cl)ccc1Cl	4.8	34.0	4.1	i	4.8	x	x
COc1ccccc1C(=O)COC(=O)c1cc(S(=O)(=O)N2CCCCC2)ccc1N1CCOCC1	1.2	-0.3	0.1	u	37.9	x	x
O=C1C=CC2=C3c4cc(O)c(O)cc4CC3(O)COC2=C1O (configuration not stated)	-1.8	15.3	43.4*	i	4.0	62.8*	33.8*
c1ccc(Cc2nn3c(-c4ccncc4)nnc3s2)cc1	-3.7	0.5	-2.3	i	-7.3	x	x
O=C(O)COc1ccccc1/C=N/NC(=O)c1cccc(S(=O)(=O)Nc2cccc(Cl)c2)c1	-1.0	-1.9	48.5*	i	0.8	30.0	8.7*
Cc1nc2c(C(=O)NCCc3ccccc3)c[nH]n2c(=O)c1Cl	-8.9	0.0	63.8*	i	-2.8	54.1*	12.8*
CCOC(=O)[C@]12CCCCC/C=C\1N(Cc1ccc(OC)cc1)C(=O)[C@H]2CC(=O)NCc1cccs1	x	x	0.8	x	x	x	x
CC(C)(C)c1ccc(S(=O)(=O)N2CCCC(C(=O)N3CCN(Cc4ccccc4)CC3)C2)cc1 (configuration not stated)	x	x	3.8	x	x	x	x
CCOC(=O)C(=O)N(Nc1ccccc1C)c1ccccc1C	1.8	0.2	-7.7	i	13.6	x	x
CC(=O)c1ccc(NC(=O)CSc2nnc(-c3ccco3)c(-c3ccco3)n2)cc1	-10.5	0.5	45.4*	i	-11.5	36.9*	15.5*
COc1ccc(-c2nc3scc(-c4ccc(OC)c(OC)c4)c3c(=O)o2)cc1	2.7	1.0	x	i	8.7	x	x
Cc1cc(/C=C2\C(=N)N3N=C(C(C)C)SC3=NC2=O)c(C)n1Cc1ccccc1	1.2	5.0	0.5	i	-3.0	x	x
COc1cccc(C(=O)N[C@H](C(=O)N2CCC[C@H]2C(=O)NC2CCCC2)c2ccccc2)c1	x	x	-2.8	x	x	x	x
O=C(O)c1ccccc1N/N=C/c1cc(Br)cc(Br)c1O	2.1	48.1	45.4*	i	13.6	92.3*	74.7*
CCNC(=S)NNC(=O)c1csc(C)c1	0.5	-2.0	2.0	i	-9.7	x	x
CN(C)C(CNc1ccc(S(C)(=O)=O)cc1[N+](=O)[O-])c1ccccc1 (configuration not stated)	1.6	-0.2	0.3	u	-5.0	x	x
CN(C(=O)c1cccc(NC(=O)Cc2ccc(NC(=O)C3CCN(C(=O)CCc4ccccc4)CC3)cc2)c1)C1CCCC1	x	x	7.9	x	x	x	x
CN(C)c1ccc2nc3ccc(=O)cc-3sc2c1	x	5.3	35.4*	i	-8.6	31.2	11.9*
Cn1cc(C(=O)N/N=C/c2cccc([N+](=O)[O-])c2)c2ccccc21	9.4	2.6	2.8	i	-1.6	x	x
Cc1cc(O)c(C(C)C)cc1N=Cc1ccc(N(C)C)cc1	-8.7	0.7	2.1	i	-2.0	x	x
SMILES	GRIN3A LBD mod	MPTP inh	rCAG binder-1	Myeloid diff MLP	FAS TE block	rCAG bind conf	dCAG dye counter	others
CC(=O)NS(=O)(=O)c1ccc(NC(=O)c2cc(-c3ccc(C)cc3)nc3ccccc23)cc1	-17.4	-1.2	53.5*	i	-10.4	35.3*	9.3*
Cc1ccc(-c2cc(C(=O)Nc3ccc(S(=O)(=O)Nc4ncccn4)cc3)[nH]n2)c(O)c1C	10.2*	5.2	61.5*	i	-2.9	53.4*	19.3*
COc1ccc(-c2cc(C(=O)NNC(=S)NC(=O)c3c(-c4ccccc4)noc3C)[nH]n2)cc1	-3.2	9.4	70.1*	i	2.5	74.7*	32.6*	dCAG dye DR=i;dCAG TOPRO ctr=i;rCAG binder-2=0.989*
CCC(C)[C@H](Nc1nc(-c2ccccc2)nc2c1oc1ccccc12)C(=O)O (some centres not stated)	-4.1	-2.4	73.8*	i	-2.4	70.1*	32.4*	dCAG dye DR=i
C[C@H]1CN([C@@H](C)CO)S(=O)(=O)c2ccc(Br)cc2O[C@@H]1CN(C)S(=O)(=O)c1ccccc1F	x	-1.0	1.6	i	-11.3	x	x
O=C(NC1CCCC1)C(C1CC1)n1c(-c2ccccn2)nc2ccccc21 (configuration not stated)	x	0.6	-0.3	i	x	x	x
Cc1c(CC(=O)O)c(=O)oc2cc(OCc3ccc(Br)cc3)ccc12	1.2	0.7	40.2*	i	-3.6	46.9*	9.7*	dCAG dye DR=>29.9
CCOc1cc(/C=C2\C(=N)N3N=C(S(=O)(=O)CC)SC3=NC2=O)ccc1OC(=O)c1ccco1	0.9	0.0	41.8*	i	3.0	84.4*	51.4*
Cc1ccc(C2NC(=O)c3n[nH]c(C)c32)cc1 (configuration not stated)	x	x	2.6	x	x	x	x
COc1ccccc1/C=C1\SC(=S)N(C(C(=O)O)c2ccccc2)C1=O (configuration not stated)	4.6	2.9	67.4*	i	-1.8	67.2*	27.4*
Cc1ccc(C)c(NC(=O)CSc2sc3c(O)cc(=O)[nH]c3c2C#N)c1	-4.5	-0.6	51.1*	i	2.0	29.0	11.2*
O=C(O)CN1C(=O)/C(=C2\SC(=S)N(C(Cc3ccccc3)C(=O)O)C2=O)c2ccccc21 (configuration not stated)	1.3	0.2	69.2*	i	-2.8	46.8*	12.1*
COc1ccc(OC)c(S(=O)(=O)N2CCCCC2C(=O)N2CCCN(C)CC2)c1 (configuration not stated)	x	x	6.1	x	x	x	x

Screening data (PubChem)
